Bioassay records deposited in PubChem BioAssay by several laboratories.
FAS-TE inh – FAS thioesterase domain inhibitors, primary screen, biochemical, fluorescence intensity, uHTS | Fatty acid synthase (Homo sapiens), P49327 | 0.67% of 360,000 active | recombinant FAS-TE, OMFH fluorogenic substrate, fluorescence endpoint | inhibition, % at 15 µM | AID 602261, 2012;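 active means compounds whose normalised, plate-corrected inhibition of enzyme fluorescence in the single-dose primary screen is 50% or more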;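 further: 0% = DMSO with enzyme and 100% = substrate without enzyme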
MPTP inh – mitochondrial permeability transition pore inhibitors, primary screen, biochemical, isolated mouse mitochondria, absorbance; Ca2+ swelling absorbance, 30 min; inhibition, % at 10 µM; 1.4% of 360,000 active;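 active means inhibition of 50% or more, scaled per plate between neutral and stimulator controls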;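 further: 0% = DMSO wells given calcium and 100% = 1 mM EGTA wells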
Cardio protect – cardioprotection against H2O2-induced cell death, primary screen, uHTS, H9c2 cells, ATPLite luminescence; 0.63% of 360,000 active; AID 588492, 2011; protection from H2O2 cell death, % at 20 µM; H9c2 cardiomyocytes, H2O2 injury protection, 2 h;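 active means compounds giving at least 50% protection of heart cells from peroxide-induced death in the single-dose screen, raw or plate-pattern-corrected value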;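 further: 0% = DMSO wells with peroxide and 100% = DMSO wells without peroxide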
Mot1-301 SUMO – yeast Mot1-301 growth rescue at high temperature, primary screen, SUMOylation pathway inhibitor project, S. cerevisiae, ATP luminescence, 38.5C; S. cerevisiae Mot1-301 growth rescue; percent above DMSO median, 100 means doubled; growth rescue, % at 18.8 µM; 1% of 320,000 active;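 active means every valid replicate shows activation above 250% relative to neutral control wells; inactive means the rest, any valid replicate at or below 250%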;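 further: OY570 slx delta 5 strain wells were the positive control but not used for scaling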
Yeast superoxide – reduction of superoxide in aged yeast, primary screen, HTS; S. cerevisiae aged cells, superoxide DHE fluorescence; stronger effect = lower value; 0.18% of 330,000 active; superoxide response (% of plate mean), % at 10 µM;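 active means superoxide response under a set limit, about three screen SD below normal, cut at about 65% in these data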;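 further: yeast aged for seven days with compound at 30 °C before DHE staining; 100% = average MFI of all compound-treated wells on the plate with controls excluded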
aDG glyco act – activators of alpha-DG glycosylation, primary screen, uHTS, Pro5-aDG cells, AlphaScreen. alpha-DG glycosylation AlphaScreen (IIH6); 0% Pro5, 100% B10-LARGE cell signal. activation, % at 10 µM. 0.22% of 360,000 active. AID 624168, 2012;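 active means activation of at least 8% versus controls, or a plate z-score of at least 8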;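 further: Pro5 are CHO cells carrying HIG-tagged alpha-DG that lacks glycosylation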
* hit, by the source's call; . = no result given; + = active, no number; ! = not confirmed by another sample. Sampled rows, rich in hits. Any-hit rate of the full collection: about 3.8%.

SMILES | FAS-TE inh | MPTP inh | Cardio protect | Mot1-301 SUMO | Yeast superoxide | aDG glyco act
CC(C)n1nc(C(=O)OCC(=O)c2c[nH]c3ccccc23)c2ccccc2c1=O | 16 | 3 | 62* | -6 | 96 | 0
CCN(CC)C(=O)c1nc[nH]c1C(=O)N1CCC(C)CC1 | -6 | -3 | 6 | -3 | 80 | 0
Cc1cccc(NC(=O)CCC(=O)N/N=C/c2ccc(O)cc2O)c1 | -3 | 1 | 69* | 20 | 104 | 0
COc1ccc(-c2ccc3c(c2)S(=O)(=O)c2cccc(C(=O)NC[C@@H]4CCCO4)c2C3=O)cc1OC | -7 | 0 | 63* | 2 | 103 | -1
COc1cc(NC(=O)c2ccco2)c(C(=O)OCC(=O)c2c[nH]c3ccccc23)cc1OC | -6 | 11 | 66* | -12 | 84 | -1
Cc1ccc(S(=O)(=O)N2CCCCC2)cc1NC(=O)c1ccccc1Cl | 13 | -1 | -10 | 31 | 77 | 0
Cc1ccc(NC(=S)NCCc2ccccc2)c(C)c1 | 3 | 1 | 2 | -13 | 90 | 0
CCOC(=O)C1(CCOC)CCN(Cc2ccc3nonc3c2)CC1 | -2 | 2 | 0 | 327* | 95 | 0
O=C(NNC(=O)c1cc2ccccc2cc1O)NC1CCCCC1 | -3 | 4 | -7 | -12 | 105 | 0
CCC(=O)N1CCC(C)(C(=O)Nc2ccc(OC)c(OC)c2)C1 (configuration not stated) | -8 | 0 | -4 | . | . | 0
CN(C)NC(=S)Nc1cccc(C(F)(F)F)c1 | -9 | -2 | -3 | 483 | 89 | 0
CCn1c(C)c(C(C)=O)c(N2CCN(c3cccc(Cl)c3)CC2)nc1=S | 9 | -2 | 3 | 585* | 104 | 0
COc1cccc(-c2cnc3c(NC=O)cc(-c4cc(OC)c(OC)c(OC)c4)cn23)c1 | 21 | -1 | 71* | . | . | 0
Cc1cc(C(=O)COC(=O)c2ccc(Cl)c(S(N)(=O)=O)c2)c(C)n1CC1CCCO1 (configuration not stated) | -5 | -1 | -10 | 331* | 108 | 0
COCCN1C=C(C(=O)OC)C(c2ccc3c(c2)OCO3)C(C(=O)OC)=C1 | 0 | 0 | 4 | 53 | 101 | 0
COc1cccc(-c2nn3c(-c4ccccn4)nnc3s2)c1 | -8 | 4 | 57* | 10 | 102 | 0
O=C(O)Cc1csc(NC(=O)CSc2cccc(C(=O)O)n2)n1 | -4 | 0 | -4 | -11 | 116 | 0
Clc1cccc(N/N=C/c2ccc(N3CCOCC3)cc2)c1 | 16 | 2 | -17 | 326* | 120 | 0
CCOc1cc(CNc2ccc3[nH]c(=O)[nH]c3c2)ccc1OCC(=O)NC(C)(C)C | -6 | -5 | 57* | -2 | 98 | 0
CC(C)C[C@H](N)C(=O)N1CCC(C(=O)N[C@H](C(=O)NC(C)c2ccccc2)C(C)C)CC1 (some centres not stated) | -7 | 0 | -4 | 788* | 137 | 0
NC(=O)c1cccnc1Oc1ccccc1 | 1 | 2 | 1 | 350* | 98 | 0
Cc1ccc(NC(=O)CCC(=O)N/N=C/c2ccccc2O)cc1 | 4 | 0 | 52* | 0 | 98 | 0
NS(=O)(=O)c1ccc(CNC(=O)C2CCCN2C(=O)c2cccs2)cc1 (configuration not stated) | -4 | -1 | 3 | -8 | 105 | 0
O=C(CSc1nc2ccccc2c(=O)[nH]1)Nc1cccc([N+](=O)[O-])c1 | 23 | 1 | 53* | -4 | 114 | 0
O=C(c1cccc([N+](=O)[O-])c1)N1CCCC(C(=O)N2CCc3ccccc3C2)C1 (configuration not stated) | 2 | -2 | -1 | -48 | 97 | 0
O=[N+]([O-])c1cc(/C=N/O)ccc1Oc1cccc(Cl)c1 | -1 | 1 | -4 | -1 | 98 | 0
